# According to PubChem BioAssay:
# Active and inactive are the calls of the source.
# Key:
# [1] = system: XIP peptide (Xip251-270) binding; assay: small-molecule binders of XIP peptide, primary screen, biochemical, small-molecule microarray, fluorescence 635/667 nm, 0.1 µg/mL protein (AID 1182); details: fluorescent protein binding, 635 nm, higher = more signal, called active from +8 up or from −8 down
# XIP peptide (Xip251-270) = assay: small-molecule binders of XIP peptide, primary screen, biochemical, small-molecule microarray, fluorescence 635/667 nm, 0.5 µg/mL protein (AID 1183); details: small-molecule microarray binding, fluorescence 635 nm; higher = more signal
# [2] = Plasmodium falciparum growth inhibition, primary screen, strain 3D7, DAPI fluorescence, 100 nL (AID 1184);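 further: parasites grown inside human red blood cells in medium with human serum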; details: P. falciparum 3D7 growth, 3 d, higher = more signal
# [3] = target: Homeobox protein Hox-A13 (Mus musculus) (UniProt Q62424); assay: inhibitors of HoxA13-DNA binding, primary screen, biochemical, fluorescence polarization, labeled oligonucleotide (AID 1185); details: 15 min, higher = more signal, called active from +8 up or from −8 down
# Homeobox protein Hox-A13 (Mus musculus), sequence (Q62424 whole entry, looked up): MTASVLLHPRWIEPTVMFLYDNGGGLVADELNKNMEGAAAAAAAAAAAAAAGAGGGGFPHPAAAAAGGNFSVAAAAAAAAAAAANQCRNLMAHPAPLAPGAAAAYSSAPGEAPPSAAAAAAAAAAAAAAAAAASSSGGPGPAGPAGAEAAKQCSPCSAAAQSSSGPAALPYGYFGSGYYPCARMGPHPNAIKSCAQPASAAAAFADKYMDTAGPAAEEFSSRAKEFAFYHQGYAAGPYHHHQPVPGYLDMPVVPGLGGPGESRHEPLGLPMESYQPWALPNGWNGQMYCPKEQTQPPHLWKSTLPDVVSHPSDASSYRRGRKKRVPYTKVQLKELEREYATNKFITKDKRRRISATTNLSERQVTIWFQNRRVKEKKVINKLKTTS
Compound,composite z-score [1],composite z-score (XIP peptide (Xip251-270)),z-score [2],z-score [3]
COc1cccc([C@H]2Oc3ccc(OC)cc3C(=NO[C@@H](C)c3cc(-c4c(C)cc(C)cc4C)no3)[C@@H]2O)c1,-0.294 (inactive),0.0817,-0.24,0.621 (inactive)
COC(=O)[C@@H]1CC[C@H](C)[C@@H](c2ccc(Br)cc2)N1C(=O)C(F)(F)F,0.0945 (inactive),-0.635,-0.541,-0.733 (inactive)
CC(C)CON=C1C[C@@H](O)[C@@H](O)[C@@H]2[C@@H]3C(=O)N(C(C)(C)C)C(=O)[C@@H]3CC[C@@H]12,0.0494 (inactive),-0.295,-1.62,-0.298 (inactive)
CCOC(=O)NN=C1C[C@@H](O)[C@@H](O)[C@@H]2[C@@H]3C(=O)N(c4ccc(F)cc4F)C(=O)[C@@H]3CC[C@H]12,0.192 (inactive),-0.119,-1.36,1.14 (inactive)
C=CC[C@@H]1C=C[C@H](ON=C[C@@H](NS(=O)(=O)c2ccc(C)cc2)[C@H](C)C=CCC(=O)OC)[C@@H](CO)O1,0.278 (inactive),0.463,-0.174,-4.66 (inactive)
CCN1C(=O)[C@H]2[C@H]3[C@H](O)[C@H](O)CC(=NO[C@@H](C)c4cc(-c5c(C)cc(C)cc5C)no4)[C@@H]3CC[C@H]2C1=O,0.359 (inactive),0.811,0.563,-6.73 (inactive)
O=C1[C@H]2[C@H]3[C@H](O)[C@H](O)CC(=NO[C@@H]4O[C@H](CO)[C@@H](O)[C@H](O)[C@H]4O)[C@H]3CC[C@H]2C(=O)N1c1ccc(F)cc1F,0.391 (inactive),0.502,-0.652,-7.01 (inactive)
COC(=O)[C@@H]1CC[C@H](C)[C@@H](c2ccc(Br)cc2)N1,1.53 (inactive),-0.381,0.165,-0.164 (inactive)
COc1ccc(OC[C@@H](CO)OC)cc1,0.617 (inactive),-0.317,1.62,-0.0261 (inactive)
O=C1[C@H]2[C@H]3[C@H](O)[C@H](O)CC(=NOC[C@@H](O)COCc4ccco4)[C@@H]3CC[C@H]2C(=O)N1Cc1ccccc1,0.41 (inactive),0.64,-0.986,-2.98 (inactive)
COC(=O)[C@H](C)NC(=O)CCC1CC(OC(=O)NCc2ccc3c(c2)OCO3)CC2(CCCC(COC(=O)NCc3ccccc3)O2)O1 (some centres not stated),0.361 (inactive),0.554,-1.75,-2.47 (inactive)
CC(CCN1CCCc2nc(C)c(C)cc21)=NOC[C@@H](O)COCc1ccco1,4.43 (inactive),0.831,0.245,-8.38 (active)
CC(=O)OC[C@H]1O[C@H](CC=NOC[C@@H](O)COCc2ccco2)C=C[C@@H]1OC(C)=O,0.084 (inactive),0.479,0.466,-0.226 (inactive)
CCOC(=O)CCN1C(=O)[C@H]2[C@H]3[C@H](O)[C@H](O)CC(=NNC(=O)OCc4ccccc4)[C@H]3CC[C@H]2C1=O,0.0983 (inactive),-0.0907,-0.873,-3.59 (inactive)
O=C1C=C[C@@H](O)[C@@H]2[C@@H]3C(=O)N(Cc4ccc5c(c4)OCO5)C(=O)[C@@H]3CC[C@@H]12,-0.297 (inactive),0.228,-0.786,-0.416 (inactive)
C#CCCCON=C1C[C@@H](O)[C@@H](O)[C@@H]2[C@@H]3C(=O)N(C[C@@H]4CCCO4)C(=O)[C@@H]3CC[C@H]12,0.241 (inactive),0.317,0.211,-1.28 (inactive)
CCOC(=O)CCN1C(=O)[C@H]2[C@@H]3C(=CC[C@H]2C1=O)C(=O)[C@H]1O[C@H]1[C@H]3O,-0.0103 (inactive),-0.465,-1.5,-4.11 (inactive)
O=C1C2=CC[C@H]3C(=O)N(C[C@@H]4CCCO4)C(=O)[C@H]3[C@H]2[C@H](O)[C@@H]2O[C@H]12,-0.14 (inactive),0.39,-0.434,-3.47 (inactive)
C[C@@H]1C=CCC(=O)OC[C@H](C)C(=O)N[C@@H](Cc2ccccc2)C(=O)OC1,-0.478 (inactive),-0.0947,-1.55,2.57 (inactive)
COC(=O)[C@H](C)NC(=O)CCC1CC(OC(=O)NCc2ccc3c(c2)OCO3)CC2(CCCC(COC(=O)NCCc3ccc(Cl)cc3)O2)O1 (some centres not stated),0.0239 (inactive),0.375,-1.97,-5.07 (inactive)
COC(=O)[C@H](CCSC)NC(=O)CC=C[C@@H](C)CO,-0.0999 (inactive),0.334,-0.979,-0.265 (inactive)
CC(=O)OC[C@H]1O[C@H](CC=NOC(C)CN2CCCCc3nc(C)c(C)cc32)C=C[C@@H]1OC(C)=O (some centres not stated),0.231 (inactive),0.646,-0.445,-3.74 (inactive)
CC(C)[C@@H](OCc1ccccc1)[C@H](C)C=NOC[C@@H](O)[C@H]1O[C@@H]2OC(C)(C)O[C@@H]2[C@H]1O,-0.12 (inactive),0.258,-0.489,-1.24 (inactive)
